# Active and inactive are the calls of the source.
# Experiments:
# [1] = tested on: Plasmodium falciparum Sir2 (PF13_0152, Sir2A); assay: Plasmodium falciparum Sir2A binding compounds – biochemical, small-molecule microarray, 635 nm fluorescence, primary screen (AID 1098); settings: fluorescence 635 nm, higher = more signal;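 note: score merges spot fluorescence intensity with its signal-to-noise ratio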
# [2] = probe aDKK1 binding to arrayed compounds – biochemical, biotinylated probe, 635/667 nm fluorescence, primary screen (AID 1099); settings: small-molecule microarray, higher = more signal;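 note: score merges 667nm spot fluorescence with signal to noise across triplicate slides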
# [3] = probe aCHRDL2 binding to arrayed compounds – biochemical, biotinylated probe, 635/667 nm fluorescence, primary screen (AID 1100); settings: small-molecule microarray, higher = more signal
# [4] = change in splice reporter luminescence, either direction, cell-based, HEK293, spliceosome inhibition project, primary screen (AID 1101); settings: HEK293 splicing luciferase reporter, 24 h, higher = more signal, called active from +8 up or from −8 down;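 note: HEK293 cells carrying a splicing-competent luciferase reporter gene; test concentration not given here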
# [5] = target: Fibroblast growth factor 10 (Homo sapiens) (UniProt O15520); assay: compounds binding fibroblast growth factor 10 – biochemical, small-molecule microarray, 635 nm fluorescence, primary screen (AID 1102); settings: FGF10 binding, fluorescence 635 nm, higher = more signal
# Fibroblast growth factor 10 (Homo sapiens), sequence (O15520 whole entry, looked up): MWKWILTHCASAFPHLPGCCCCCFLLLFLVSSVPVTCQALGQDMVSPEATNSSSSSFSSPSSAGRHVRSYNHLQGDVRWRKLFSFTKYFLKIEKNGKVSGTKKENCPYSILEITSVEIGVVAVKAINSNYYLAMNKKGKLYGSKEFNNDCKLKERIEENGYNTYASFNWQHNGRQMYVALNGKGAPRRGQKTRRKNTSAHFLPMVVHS
# [6] = tested on: glycogen synthase kinase-3 (GSK3A per assay name; protocol says GSK3B); assay: compounds binding glycogen synthase kinase-3 – biochemical, small-molecule microarray, 635 nm fluorescence, GSK3A, primary screen (AID 1103); settings: fluorescence 635 nm, higher = more signal; note: the record names both GSK3A and GSK3B
# [7] = target: Epidermal growth factor receptor (Homo sapiens) (UniProt P00533); assay: compounds binding epidermal growth factor receptor – biochemical, small-molecule microarray, 635 nm fluorescence, primary screen (AID 1104); settings: EGFR binding, higher = more signal;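 note: score merges 667 nm emission intensity with spot signal to noise over triplicate slides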
# Epidermal growth factor receptor (Homo sapiens), sequence (P00533 whole entry, looked up): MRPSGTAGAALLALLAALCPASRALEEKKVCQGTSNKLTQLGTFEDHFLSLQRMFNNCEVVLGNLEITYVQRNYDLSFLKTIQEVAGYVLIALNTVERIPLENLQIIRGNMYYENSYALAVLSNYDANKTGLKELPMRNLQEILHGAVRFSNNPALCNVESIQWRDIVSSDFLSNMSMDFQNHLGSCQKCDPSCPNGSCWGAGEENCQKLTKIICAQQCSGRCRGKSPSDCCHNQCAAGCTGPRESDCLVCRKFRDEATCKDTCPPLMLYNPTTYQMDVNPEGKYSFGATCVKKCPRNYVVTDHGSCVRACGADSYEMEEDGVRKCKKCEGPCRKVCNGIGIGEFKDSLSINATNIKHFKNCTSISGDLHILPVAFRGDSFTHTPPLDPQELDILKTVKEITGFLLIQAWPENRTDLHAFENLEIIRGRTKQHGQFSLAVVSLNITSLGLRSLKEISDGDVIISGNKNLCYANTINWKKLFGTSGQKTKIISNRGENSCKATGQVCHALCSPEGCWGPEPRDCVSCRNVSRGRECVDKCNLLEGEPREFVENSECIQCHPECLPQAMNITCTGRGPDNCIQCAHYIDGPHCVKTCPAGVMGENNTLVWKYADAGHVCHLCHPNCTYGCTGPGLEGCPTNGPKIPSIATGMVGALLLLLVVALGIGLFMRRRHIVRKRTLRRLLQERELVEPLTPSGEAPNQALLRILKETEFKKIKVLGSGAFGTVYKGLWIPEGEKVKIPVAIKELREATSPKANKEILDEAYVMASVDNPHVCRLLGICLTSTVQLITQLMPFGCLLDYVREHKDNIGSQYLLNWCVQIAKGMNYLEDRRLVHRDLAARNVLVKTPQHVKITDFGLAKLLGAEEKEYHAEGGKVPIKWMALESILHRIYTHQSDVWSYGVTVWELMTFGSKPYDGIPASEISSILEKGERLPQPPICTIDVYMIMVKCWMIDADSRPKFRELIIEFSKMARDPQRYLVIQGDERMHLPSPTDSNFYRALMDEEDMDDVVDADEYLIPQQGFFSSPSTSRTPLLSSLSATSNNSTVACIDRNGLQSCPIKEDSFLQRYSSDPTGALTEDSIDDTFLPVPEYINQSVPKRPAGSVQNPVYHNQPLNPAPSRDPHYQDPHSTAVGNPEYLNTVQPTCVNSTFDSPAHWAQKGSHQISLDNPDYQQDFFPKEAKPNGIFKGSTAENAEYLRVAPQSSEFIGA
# [8] = target: Follistatin-related protein 3 (Homo sapiens) (UniProt O95633); assay: compounds binding follistatin-related protein 3 – biochemical, small-molecule microarray, 635 nm fluorescence, primary screen (AID 1105); settings: FSTL3 binding, higher = more signal;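 note: score merges emission near 667 nm and signal to noise per printed spot across three slides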
# Follistatin-related protein 3 (Homo sapiens), sequence (O95633 whole entry, looked up): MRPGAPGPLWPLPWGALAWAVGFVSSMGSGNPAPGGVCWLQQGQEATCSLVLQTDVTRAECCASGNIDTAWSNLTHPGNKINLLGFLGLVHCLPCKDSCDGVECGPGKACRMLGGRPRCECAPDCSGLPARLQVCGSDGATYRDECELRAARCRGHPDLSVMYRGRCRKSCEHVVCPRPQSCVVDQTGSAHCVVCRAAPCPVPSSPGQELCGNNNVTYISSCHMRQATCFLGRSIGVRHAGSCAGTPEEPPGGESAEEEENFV
# [9] = target: Dickkopf-related protein 1 (Homo sapiens) (UniProt O94907); assay: small molecules binding DKK1 protein – biochemical, small-molecule microarray, 635 nm fluorescence scan, primary screen (AID 1106); settings: higher = more signal;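 note: score merges emission near 667 nm with signal to noise over three replicate slides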
# Dickkopf-related protein 1 (Homo sapiens), sequence (O94907 whole entry, looked up): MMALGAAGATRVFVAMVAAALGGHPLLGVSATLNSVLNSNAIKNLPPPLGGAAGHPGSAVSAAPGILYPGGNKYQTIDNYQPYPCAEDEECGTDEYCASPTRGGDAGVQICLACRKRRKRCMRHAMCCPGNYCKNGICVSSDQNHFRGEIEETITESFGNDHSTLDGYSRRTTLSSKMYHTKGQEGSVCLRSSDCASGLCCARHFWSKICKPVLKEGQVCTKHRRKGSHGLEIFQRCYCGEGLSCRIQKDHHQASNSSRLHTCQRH
# [10] = tested on: Inhibin beta A chain (activin A); assay: small molecules binding activin A – biochemical, small-molecule microarray, 635 nm fluorescence scan, primary screen (AID 1107); settings: INHBA, higher = more signal;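 note: mouse activin A protein probed at 4.33 µg/mL on printed slides; score merges bound-protein fluorescence near 667 nm with spot signal-to-noise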
# [11] = tested on: Human papillomavirus type 1a protein E7 (residues 44-93); assay: small molecules binding HPV E7 44-93 – biochemical, small-molecule microarray, residues 44-93, 635 nm fluorescence, primary screen (AID 1108); settings: fluorescence 635 nm, higher = more signal;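 note: E7 fragment applied at 1 µg/mL in TBST for 1 h at 4 C; score combines spot fluorescence with its signal to noise ratio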
# [12] = hepatitis C replication reporter changes, two-sided – Huh7 cells, luciferase reporter, HCV replication inhibitor project, primary screen (AID 1109); settings: Huh7 HCV replicon luciferase reporter, 48 h; higher = more signal;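 note: huh7 hepatoma cells harbouring a luciferase neomycin HCV replicon reporter; luciferase luminescence as measure of HCV replicon replication; test concentration not given here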
# [13] = target: Left-right determination factor 2 (Homo sapiens) (UniProt O00292); assay: small molecules binding LEFTY2 protein – biochemical, small-molecule microarray, 635 nm fluorescence scan, primary screen (AID 1110); settings: higher = more signal
# Left-right determination factor 2 (Homo sapiens), sequence (O00292 whole entry, looked up): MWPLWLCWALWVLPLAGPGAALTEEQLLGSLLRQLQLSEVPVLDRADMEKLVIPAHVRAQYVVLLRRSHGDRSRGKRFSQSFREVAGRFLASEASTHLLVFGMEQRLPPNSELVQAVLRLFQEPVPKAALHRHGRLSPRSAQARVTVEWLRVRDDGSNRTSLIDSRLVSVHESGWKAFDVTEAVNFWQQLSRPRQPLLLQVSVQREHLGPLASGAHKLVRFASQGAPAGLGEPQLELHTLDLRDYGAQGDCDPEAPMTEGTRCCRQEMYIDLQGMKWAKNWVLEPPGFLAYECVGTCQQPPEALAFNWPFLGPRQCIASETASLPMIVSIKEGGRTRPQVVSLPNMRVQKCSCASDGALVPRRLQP
# [14] = target: Calmodulin-1 (Homo sapiens) (UniProt P0DP23); assay: small molecules binding calmodulin-1 with EGTA – biochemical, small-molecule microarray, Cy5-labelled CALM1, profiling panel (AID 1111); settings: Cy5-CALM1 binding fluorescence, higher = more signal;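 note: labelled calmodulin applied in Tris saline Tween buffer holding calcium plus EGTA and DTT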
# [15] = target: Calmodulin-1 (Homo sapiens) (UniProt P0DP23); assay: small molecules binding Ca-loaded calmodulin-1 – biochemical, small-molecule microarray, Cy5-labelled CALM1, plus calcium, artefact control for SMM control-protein annotation, profiling panel (AID 1112); settings: Cy5-CALM1 binding fluorescence, higher = more signal;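 note: score merges spot fluorescence with signal to noise from triplicate slides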
# [16] = probe aWnt5a binding to arrayed compounds – biochemical, biotinylated probe, 635/667 nm fluorescence, primary screen (AID 1113); settings: small-molecule microarray, higher = more signal;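 note: score merges 667 nm fluorescence intensity with signal-to-noise per printed feature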
# [17] = probe aShh binding to arrayed compounds – biochemical, biotinylated probe, 635/667 nm fluorescence, primary screen (AID 1114); settings: small-molecule microarray, higher = more signal;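 note: probe is biotin-labelled aShh protein from a stem cell growth factor screen; measures binding of labelled protein to compounds printed on the slide; score merges feature fluorescence at 667 nm with signal-to-noise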
# [18] = probe aNog binding to arrayed compounds – biochemical, biotinylated probe, 635/667 nm fluorescence, primary screen (AID 1115); settings: small-molecule microarray, higher = more signal;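 note: probe is biotinylated aNog protein used at 0.15 µg/mL for 1 h at 4 C; z-score combines 667 nm fluorescence of each spot with its signal to noise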
# [19] = target: Torsin-1A-interacting protein 1 (Homo sapiens) (UniProt Q5JTV8); assay: compound microarray binding of lysate hLAP1 – cell lysate, small-molecule microarray, COS7 lysate, 635/667 nm fluorescence, primary screen (AID 1116); settings: 635 nm fluorescence, higher = more signal
# Torsin-1A-interacting protein 1 (Homo sapiens), sequence (Q5JTV8 whole entry, looked up): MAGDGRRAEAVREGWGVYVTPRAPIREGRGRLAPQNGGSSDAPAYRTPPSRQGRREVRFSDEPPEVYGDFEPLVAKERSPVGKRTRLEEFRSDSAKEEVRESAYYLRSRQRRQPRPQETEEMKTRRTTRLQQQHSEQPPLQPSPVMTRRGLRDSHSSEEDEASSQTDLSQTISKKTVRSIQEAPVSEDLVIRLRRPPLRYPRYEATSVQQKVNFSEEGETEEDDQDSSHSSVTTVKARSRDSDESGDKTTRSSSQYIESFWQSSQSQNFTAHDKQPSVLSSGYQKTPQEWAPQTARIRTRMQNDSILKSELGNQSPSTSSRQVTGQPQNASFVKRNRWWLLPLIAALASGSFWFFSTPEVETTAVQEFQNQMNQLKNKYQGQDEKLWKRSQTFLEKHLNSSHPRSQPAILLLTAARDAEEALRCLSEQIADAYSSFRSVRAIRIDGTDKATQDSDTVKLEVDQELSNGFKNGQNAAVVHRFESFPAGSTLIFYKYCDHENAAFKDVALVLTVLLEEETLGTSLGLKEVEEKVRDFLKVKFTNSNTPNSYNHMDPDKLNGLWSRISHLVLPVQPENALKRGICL
# [20] = target: Alpha-bungarotoxin (Bungarus multicinctus) (UniProt P60615); assay: compounds binding labelled alpha-BTX control protein – biochemical, small-molecule microarray, Alexa647 label, 635/667 nm fluorescence, artefact control for SMM control protein annotation, profiling panel (AID 1117); settings: alpha-BTX-A647 binding fluorescence, higher = more signal
# Alpha-bungarotoxin (Bungarus multicinctus), sequence (P60615 whole entry, looked up): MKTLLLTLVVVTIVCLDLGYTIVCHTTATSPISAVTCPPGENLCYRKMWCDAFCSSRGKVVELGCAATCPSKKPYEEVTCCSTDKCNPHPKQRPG
smiles,measurement,setting,value
N#Cc1ccc(C(O)C2C=CC3C(=O)N(c4ccccc4)C(=O)C3N2Nc2ccccc2)cc1 (stereo not given),composite z-score,[1],0.592
same,composite z-score,[2],0.759
same,composite z-score,[3],1
same,z-score,[4],-1.04 (inactive)
same,composite z-score,[5],0.913
same,composite z-score,[6],-0.0985
same,composite z-score,[7],0.107
same,composite z-score,[8],0.391
same,composite z-score,[9],-0.352
same,composite z-score,[10],0.877
same,composite z-score,[11],0.86
same,z-score,[12],-0.875
same,composite z-score,[13],-0.224
same,composite z-score,[14],1.03
same,composite z-score,[15],0.492
same,composite z-score,[16],0.0357
same,composite z-score,[17],0.0815
same,composite z-score,[18],1.09
same,composite z-score,[19],0.747
same,composite z-score,[20],1.1
COC(=O)[C@@]1(Cc2ccc(OC)cc2)[C@H]2c3cc(C(=O)N(C)C)n(C[C@H](O)CO)c3C[C@H]2CN1C(=O)c1ccccc1,composite z-score,[1],1.43
same,composite z-score,[2],1.76
same,composite z-score,[3],1.62
same,z-score,[4],-0.872 (inactive)
same,composite z-score,[5],0.376
same,composite z-score,[6],0.0885
same,composite z-score,[7],-0.107
same,composite z-score,[8],0.472
same,composite z-score,[9],-1.18
same,composite z-score,[10],1.39
same,composite z-score,[11],-1.21
same,z-score,[12],-0.966
same,composite z-score,[13],-0.415
same,composite z-score,[14],2.33
same,composite z-score,[15],1.32
same,composite z-score,[16],0.108
same,composite z-score,[17],0.86
same,composite z-score,[18],2.14
same,composite z-score,[19],2.07
same,composite z-score,[20],1.15
CCCCCCc1nc(-c2cc(C)c(OC)c(C)c2)c(C)c2c1[Si](C(C)C)(C(C)C)OC2,composite z-score,[1],-0.17
same,composite z-score,[2],0.101
same,composite z-score,[3],-0.178
same,z-score,[4],-1.9 (inactive)
same,composite z-score,[5],-0.722
same,composite z-score,[6],-0.644
same,composite z-score,[7],0.202
same,composite z-score,[8],-0.0761
same,composite z-score,[9],0.0434
same,composite z-score,[10],0.737
same,composite z-score,[11],-0.226
same,z-score,[12],0.791
same,composite z-score,[13],-0.0571
same,composite z-score,[14],-0.357
same,composite z-score,[15],0.34
same,composite z-score,[16],-0.0445
same,composite z-score,[17],0.184
same,composite z-score,[18],0.116
same,composite z-score,[19],-0.116
same,composite z-score,[20],-0.0116
CCOC(=O)c1ccc(NC(=O)O[C@H]2[C@H](OC(=O)Nc3ccc4c(c3)OCO4)[C@@H](OC(=O)Nc3ccc4c(c3)OCO4)[C@@H](OC)O[C@@H]2CO)cc1,composite z-score,[1],1.41
same,composite z-score,[2],0.164
same,composite z-score,[3],0.157
same,z-score,[4],-0.616 (inactive)
same,composite z-score,[5],1.4
same,composite z-score,[6],1.33
same,composite z-score,[7],0.308
same,composite z-score,[8],1.49
same,composite z-score,[9],0.624
same,composite z-score,[10],0.51
same,composite z-score,[11],1.27
same,z-score,[12],1.5
same,composite z-score,[13],0.48
same,composite z-score,[14],0.517
same,composite z-score,[15],-0.393
same,composite z-score,[16],0.0321
same,composite z-score,[17],-0.0664
same,composite z-score,[18],1.08
same,composite z-score,[19],1.52
same,composite z-score,[20],0.908
COc1ccc([Si](C)(C)[C@@H]2[C@@H](CC(=O)N(CCO)Cc3ccccc3)O[C@]3(C(=O)N(Cc4cccc(N5CCOC5=O)c4)c4ccccc43)[C@H]2C)cc1,composite z-score,[1],1.07
same,composite z-score,[2],-0.178
same,composite z-score,[3],-0.29
same,z-score,[4],-0.244 (inactive)
same,composite z-score,[5],0.386
same,composite z-score,[6],0.688
same,composite z-score,[7],0.41
same,composite z-score,[8],0.468
same,composite z-score,[9],0.291
same,composite z-score,[10],0.523
same,composite z-score,[11],-0.139
same,z-score,[12],-3.7
same,composite z-score,[13],0.538
same,composite z-score,[14],-0.561
same,composite z-score,[15],-0.44
same,composite z-score,[16],-0.173
same,composite z-score,[17],-0.0011
same,composite z-score,[18],-0.237
same,composite z-score,[19],0.861
same,composite z-score,[20],1.2

# Source: PubChem BioAssay
